Experimental data from PubChem BioAssay (NCATS).
Where “and” joins values, the source holds several entries; their conditions need not be identical. Identical values can stand only once. Results filed as inconclusive are left out. Calls of active or inactive are those of the source. Unless noted, the call rests on the fitted dose curve; in most records, active means well fitted curve in the direction sought with a large enough effect; inconclusive means small, poorly fitted or top-dose-only effect, or another doubt; inactive means no such curve, though single readings can be large; an effect the other way counts as inactive or inconclusive.

Experiments:
[1] = Cell Viability - MRC5 (AID 434; calls by dose curve;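 further: potency means the concentration at half of the fitted maximal effect; potency reflects cytotoxicity seen as loss of intracellular ATP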); conditions: MRC5 lung fibroblast viability, qHTS
Summary of the method: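 MRC5 normal human lung fibroblasts, 1500 cells/well, exposed to compound for 40 hr at 37 C. Cellular ATP was read by CellTiter-Glo luminescence; data normalized to DMSO and 100 uM tamoxifen, with AC50 from Hill fits.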

[2] = Cellular Toxicity (caspase-3) HepG2 (AID 654); conditions: HepG2 caspase-3 activation, luminescence; series mostly up to 92.2 µM;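 further: cells exposed to compound for 16 hours before reading; 0% = DMSO alone and 100% = caspase signal from 100 µM tamoxifen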
Summary of the method: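 HepG2 cells (1500/well) in complete medium were treated with compounds for 16 hr at 37 °C. Caspase-3/7 activity was then read as luminescence from peptide-aminoluciferin cleavage. AC50 came from Hill fits, normalized to DMSO and 100 uM tamoxifen.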

[3] = Cellular Toxicity (caspase-3) HUV-EC-C (AID 656); conditions: HUV-EC-C cells, caspase-3 activation (apoptosis); series mostly up to 92.2 µM
Summary of the method: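 HUV-EC-C endothelial cells, 1000/well, were pre-incubated 5 hr at 37°C, then exposed to compounds for 16 hr at 37°C. Caspase-Glo 3/7 luminescence was read after 20 min at room temperature. AC50 came from Hill fits, normalized to DMSO and 100 uM tamoxifen.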

[4] = Cellular Toxicity (caspase-3) SHSY5Y (AID 657); conditions: SH-SY5Y caspase-3 activation; series mostly up to 91.7 µM
Summary of the method: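 SH-SY5Y human neuroblastoma cells (1500/well) were treated with compounds for 16 h at 37 °C, then Caspase-Glo 3/7 luminescence was read after 1 h at room temperature. Data normalized to DMSO and 10 uM staurosporine; AC50 from Hill fits.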

[5] = Cellular Toxicity (caspase-3) MRC-5 (AID 659); conditions: MRC-5 cells, luminescence, normalized: DMSO 0%, 10 µM staurosporine 100%; series mostly up to 91.7 µM
Summary of the method: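 MRC-5 human normal lung fibroblasts, 1500 cells/well, treated 16 h at 37 °C in complete medium. Caspase 3/7 measured by Caspase-Glo luminescence after 1 h at room temperature. Normalized to DMSO and 10 uM staurosporine; AC50 from Hill fit.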

[6] = Cellular Toxicity (caspase-3) Mesangial (AID 660); conditions: mesangial cells, normalized: DMSO 0%, 100 µM tamoxifen 100%; series mostly up to 91.7 µM
Summary of the method: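 Human renal glomerular mesangial cells (1000/well) were treated with compounds for 16 h at 37 °C in complete medium, then caspase 3/7 activity was read by Caspase-Glo luminescence. Data were normalized to DMSO and 100 uM tamoxifen; AC50 from Hill fits.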

[7] = Cellular Toxicity (caspase-3) SK-N-SH (AID 661); conditions: SK-N-SH caspase-3 activation, qHTS, DMSO as zero, staurosporine as full; series mostly up to 91.7 µM
Summary of the method: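 SK-N-SH human neuroblastoma cells (1500/well) were treated with compounds for 16 hr at 37 °C in complete medium; caspase 3/7 activity was read by Caspase-Glo luminescence. AC50 came from Hill fits of data normalized to DMSO and 10 uM staurosporine.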

[8] = Cellular Toxicity (caspase-3) H-4-II-E (AID 663); conditions: H-4-II-E rat hepatoma; Potency: caspase-3 activation; series mostly up to 92.2 µM;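 further: cells exposed to compound for 16 hr before readout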
Summary of the method: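 Rat hepatoma H-4-II-E cells (1500/well) plated 5 hr, then exposed to compound titrations for 16 hr at 37 °C. Caspase-Glo 3/7 luminescence read after 20 min at RT; data normalized to DMSO and 100 uM tamoxifen, AC50 from Hill fits.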

[9] = Cellular Toxicity (caspase-3) N2a (AID 665); conditions: N2a cells, luminescence, normalized: DMSO 0%, 10 µM staurosporine 100%; series mostly up to 92.2 µM;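 further: compound exposure lasted 16 h at 37 °C before readout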
Summary of the method: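 Mouse N2a neuroblastoma cells (1500/well) were treated with compounds for 16 h at 37 °C, then caspase-3/7 activity was read by Caspase-Glo luminescence after 1 h at room temperature. Data were normalized to DMSO and 10 uM staurosporine; AC50 from Hill fits.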

[10] = Cellular Toxicity (caspase-3) NIH 3T3 (AID 666); conditions: NIH 3T3 caspase-3 activation, apoptosis/toxicity, 0% DMSO, 100% is 100 µM tamoxifen; series mostly up to 92.2 µM;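 further: caspase signal read after 16 h compound exposure; 0% = DMSO basal and 100% = 100 µM tamoxifen stimulation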
Summary of the method: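 Mouse NIH 3T3 fibroblasts (1000 cells/well) were treated with compound for 16 hr at 37°C in complete medium; caspase-3/7 activity was read by Caspase-Glo luminescence. Normalized to DMSO and 100 uM tamoxifen; AC50 from Hill fits.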

[11] = Cellular Toxicity (caspase-3) Renal Proximal Tubule (AID 667); conditions: renal proximal tubule cells, primary cells freshly taken from rat; Potency: caspase-3 activation; series mostly up to 91.7 µM;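 further: cells exposed to compound for 16 hours at 37 °C before detection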
Summary of the method: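 Primary rat proximal tubule cells, 1000/well, 5 h plating at 37 °C, then compound 16 h at 37 °C. Caspase-Glo 3/7 reagent, 1 h RT, luminescence. Normalized to DMSO (basal) and 10 uM staurosporine (100%); Hill-fit AC50.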

[12] = MultiTox-Fluor Cytotoxicity Assay - LYMP1-001 - Dead Cells (AID 946); conditions: LYMP1-001 lymphoblastoid cells, dead-cell protease fluorescence; series mostly up to 92.2 µM;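 further: 0% = DMSO and 100% = tetraoctylammonium bromide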
Summary of the method: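 AC50 from Hill fit of concentration-response; data normalized to DMSO (basal) and 15 uM tetraoctylammonium bromide (100%). LYMP1-001 lymphoblastoid cells, 2500/well, 16 hr compound at 37 C; dead-cell protease fluorescence, Ex/Em 485/520.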

[13] = Cell Viability - LYMP1-002 - Assay at 16 hr (AID 948); conditions: LYMP1-002 lymphoblastoid cell viability; series mostly up to 92.2 µM;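 further: 0% = DMSO alone and full effect = 92 µM tetraoctylammonium bromide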
Summary of the method: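 Human lymphoblastoid cells (LYMP1-002), 2500/well, were preincubated 5 hr at 37 C, then exposed to compounds for 16 hr at 37 C in complete medium. Cellular ATP was read by CellTiter-Glo luminescence after 30 min at room temperature; AC50 from Hill fits.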

[14] = MultiTox-Fluor Cytotoxicity Assay - LYMP1-002 - Live Cells (AID 955); conditions: LYMP1-002 lymphoblastoid live-cell protease fluorescence viability; series mostly up to 46.1 µM; further: on the % scale 0 is the no-effect control and ±100 the full control effect
Summary of the method: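 Human lymphoblastoid LYMP1-002 cells, 2500/well in complete medium, rested 5 hr at 37 C, then exposed to compounds for 16 hr at 37 C. Live-cell protease cleavage of GF-AFC read by fluorescence (Ex/Em 405/510) after 60 min at room temperature; AC50 from Hill fits.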

[15] = MultiTox-Fluor Cytotoxicity Assay - LYMP1-003 - Live Cells (AID 962); conditions: LYMP1-003 lymphoblastoid cells, MultiTox-Fluor live-cell protease fluorescence; series mostly up to 92.2 µM;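 further: 0% = DMSO only and full loss = 92 µM tetraoctylammonium bromide; cytotoxic hits lower the live-cell protease signal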
Summary of the method: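 LYMP1-003 human lymphoblastoid cells (2500/well) in complete medium were preincubated 5 hr at 37 C, then exposed to compounds for 16 hr at 37 C. Live-cell protease cleavage of GF-AFC read by fluorescence (Ex/Em 405/510); AC50 from Hill fits.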

[16] = Cell Viability - LYMP1-003 - Assay at 24 hr (AID 963); conditions: LYMP1-003 lymphoblastoid cell viability; series mostly up to 92.2 µM;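 further: plate controls were DMSO only for no effect and tetraoctylammonium bromide positive control for full effect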
Summary of the method: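 Human lymphoblastoid LYMP1-003 cells (2500/well) were rested 5 hr at 37 C, then exposed to compounds in complete medium for 24 hr at 37 C. Cellular ATP was quantified by CellTiter-Glo luminescence, and AC50 values came from Hill fits of concentration-response data.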

[17] = Cell Viability - LYMP1-002 - Assay at 24 hr (AID 993); conditions: LYMP1-002 lymphoblastoid cells viability; series mostly up to 92.2 µM; further: on the % scale 0 is the no-effect control and ±100 the full control effect
Summary of the method: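 Human lymphoblastoid LYMP1-002 cells, 2500/well in complete medium, were treated with compounds for 24 h at 37 C; intracellular ATP was read by CellTiter-Glo luminescence. AC50 values came from Hill-equation fits of qHTS concentration-response data.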

[18] = qHTS Assay for Identification of Small Molecule Inducers of Hypoxia Response (AID 2120; active means well fitted curve in the direction sought with a large enough effect in the signal ratio, with a control signal flat, not every such curve was filed as active; the % refers to the signal ratio; further: 0% is about no effect); conditions: hypoxia response reporter cells, beta-lactamase ratio readout; series mostly up to 104 µM
Summary of the method: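 HRE-beta-lactamase reporter in CellSensor HRE-bla ME-180 cells, 2500 cells/well in Opti-MEM with 0.5% dialyzed FBS; compounds tested as titration series, 17 h at 37 degrees C. CCF4 substrate 2.5 h at room temperature; AC50 from 460/530 nm ratio.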

[19] = target: Peroxisome proliferator-activated receptor alpha (Homo sapiens) (UniProt Q07869); assay: qHTS assay for small molecule agonists of the peroxisome proliferator-activated receptor alpha (PPARalpha) signaling pathway (AID 651778); conditions: PathHunter PPARalpha complementation, chemiluminescence, 6 h; max response: active compounds read high; further: % of control where 0% means no effect
Summary of the method: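 Enzyme-fragment complementation assay in which ligand-bound PPARalpha translocates and forms an active enzyme that generates chemiluminescence. Cells were plated overnight, exposed to compound for 6 hr at 37 C, and then given detection reagent for 60 min at room temperature.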

[20] = qHTS assay for small molecule agonists of the antioxidant response element (ARE) signaling pathway measured by Nrf2-dependant transcriptional activity - cell viability counter screen (AID 720653; active means well fitted curve in the direction sought with a large enough effect in the repeat runs; an effect the other way counts as inactive or inconclusive; further: on the % scale 0 is the no-effect control and ±100 the full control effect); conditions: ARE-bla HepG2 viability, CellTiter-Glo ATP luminescence, 16 h; max response: active compounds read low
Summary of the method: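 ARE-bla HepG2 cells treated with compounds for 16 h at 37C; this counter screen measures viability as intracellular ATP by CellTiter-Glo luminescence after 30 min at room temperature.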

Sequence of Peroxisome proliferator-activated receptor alpha (Homo sapiens) (Q07869 whole entry, looked up, the tested form may be a part): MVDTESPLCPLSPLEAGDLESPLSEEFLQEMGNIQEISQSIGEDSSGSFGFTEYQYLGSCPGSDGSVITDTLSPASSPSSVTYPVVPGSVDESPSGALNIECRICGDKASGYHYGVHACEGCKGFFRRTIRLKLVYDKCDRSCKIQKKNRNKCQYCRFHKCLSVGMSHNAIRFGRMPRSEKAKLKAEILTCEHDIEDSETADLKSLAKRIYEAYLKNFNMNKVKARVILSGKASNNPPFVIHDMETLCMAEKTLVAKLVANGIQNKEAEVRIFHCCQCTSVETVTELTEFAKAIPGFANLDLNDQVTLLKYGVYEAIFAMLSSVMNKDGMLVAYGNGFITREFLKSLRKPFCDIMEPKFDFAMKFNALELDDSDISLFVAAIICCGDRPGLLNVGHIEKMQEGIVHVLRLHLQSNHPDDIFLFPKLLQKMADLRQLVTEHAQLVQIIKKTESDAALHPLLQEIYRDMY

CCCCCCCCC1CO1 (stereo not given)
inactive: Potency [1] > 92 µM | Potency [2] | Potency [3] | Potency [4] | outcome [5] | outcome [6] | outcome [7] | Potency [8] | outcome [9] | outcome [10] | Potency [11] | Potency [12] | Potency [13] | outcome [14] | Potency [15] | Potency [16] | Potency [17] | Potency [18] | max response [19] -3.27% | max response [20] 14.9%

CC(C)OCC1CO1 (stereo not given)
inactive: Potency [1] > 92 µM | Potency [2] | Potency [3] | Potency [4] | outcome [5] | outcome [6] | outcome [7] | Potency [8] | outcome [9] | outcome [10] | Potency [11] | Potency [12] | Potency [13] | outcome [14] | Potency [15] | Potency [16] | Potency [17] | Potency [18] | max response [19] -4.21% | max response [20] 0.394%

CC(=O)OC(C(=O)c1ccccc1)c1ccccc1 (stereo not given)
inactive: Potency [1] > 92 µM | Potency [2] | Potency [3] | Potency [4] | outcome [5] | outcome [6] | outcome [7] | Potency [8] | outcome [9] | outcome [10] | Potency [11] | Potency [12] | Potency [13] | outcome [14] | Potency [15] | Potency [16] | Potency [17] | Potency [18] | max response [19] -5.41% | max response [20] -8.03%

OCC(CBr)(CBr)CBr
inactive: Potency [1] > 92 µM | Potency [2] | Potency [3] | Potency [4] | outcome [5] | outcome [6] | outcome [7] | Potency [8] | outcome [9] | outcome [10] | Potency [11] | Potency [12] | Potency [13] | outcome [14] | Potency [15] | Potency [16] | Potency [17] | Potency [18] | max response [19] 1.63% | max response [20] -12.4%

Cc1cccnc1
inactive: Potency [1] > 92 µM | Potency [2] | Potency [3] | Potency [4] | outcome [5] | outcome [6] | outcome [7] | Potency [8] | outcome [9] | outcome [10] | Potency [11] | Potency [12] | Potency [13] | outcome [14] | Potency [15] | Potency [16] | Potency [17] | Potency [18] | max response [19] -1.1% | max response [20] -3.56%

CCCCC(CC)COC(=O)COc1ccc(Cl)cc1Cl (stereo not given)
inactive: Potency [1] > 92 µM | Potency [2] | Potency [3] | Potency [4] | outcome [5] | outcome [6] | outcome [7] | Potency [8] | outcome [9] | outcome [10] | Potency [11] | Potency [12] | Potency [13] | outcome [14] | Potency [15] | Potency [16] | Potency [17] | Potency [18] | max response [19] -1.4% and -1.03% | max response [20] -8.61% and -1.82%
